Luc counter = blocks Kinase-Glo luciferase, a counter-screen artifact. Q27757. Kinase-Glo luciferase, ATP luminescence, 8 min. Potency, µM (top dose mostly 38.3 µM), for the others: at the top dose activity change, negative = inhibition, usual class: inhibitors. 200,000 tested, 0.28% active; further: on the % scale 0 is the no-effect control and ±100 the full control effect; nearly all actives have a fitted effect of over 60% in size
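Substrate mix (final 50 mM imidazole pH 7.2, 50 mM KCl, 7 mM MgCl2, 10 uM ATP, 0.01% Tween 20, 0.05% BSA) plus pin-tool compound, then Kinase-Glo detection mix; 8 min ambient, luminescence read.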
NPC1 promoter act = activates the NPC1 promoter; Huh7 NPC1 promoter luciferase reporter, 24 h; Potency, µM (series often up to 9.22 µM), for the others: top-dose activation, hits mostly activators; 320,000 tested, 2.4% active; AID 485313; further: % of control where 0% means no effect; nearly all actives have a fitted effect of over 60% in size
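Luciferase expression driven by the NPC1 promoter was measured in stably transfected Huh7 cells after a 24 h compound incubation, using a luciferase reagent and a luminescence read.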
SMN2 splice enh = SMN2 splice variant enhancement; HEK293 SMN2-luciferase splicing reporter, luminescence, 30-36 h; Potency, µM (titrated, usually from 46.1 µM), for inactives: at the top dose activity change, positive = activation, most hits filed as activators; 210,000 tested, 2.8% active; AID 1458; further: % of control where 0% means no effect; nearly all actives have a fitted effect of over 55% in size
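HEK293 cells carry an SMN2 minigene-luciferase reporter in which exon 7 inclusion puts luciferase in frame. Cells were seeded at 2000 cells/well, attached for 10-12 hours, then exposed to compounds for 30-36 hours at 37C before ONE-Glo luminescence.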
ELG1 genotox = induces genotoxicity in HEK293T cells with luciferase-tagged ELG1 | 330,000 tested, 1.3% active | Potency, µM (top dose mostly 46 µM), without a hit: at the highest dose activity change, positive = activation, hits mostly activators | HEK293T ELG1-luciferase reporter, luminescence, 16 h; further: % of control where 0% means no effect; nearly all actives have a fitted effect of over 60% in size
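Reporter readout depends on ELG1 protein level, which increases with genetic stress. After 16 hr compound exposure at 37 °C, luciferase activity was quantified using ONE-Glo.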
FLuc modulator = firefly luciferase modulation, counter-screen for miR-21 project. 360,000 tested, 6.9% active. purified FLuc, Km substrates, luminescence inhibition. Potency, µM (series often up to 57.5 µM), for inactives: at the highest dose activity change, negative = inhibition, most hits filed as inhibitors. P08659. AID 588342;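 further: plate controls were vehicle for no effect and reference inhibitor for full effect; nearly all actives have a fitted effect of over 55% in size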
Target sequence (P08659 whole entry, looked up): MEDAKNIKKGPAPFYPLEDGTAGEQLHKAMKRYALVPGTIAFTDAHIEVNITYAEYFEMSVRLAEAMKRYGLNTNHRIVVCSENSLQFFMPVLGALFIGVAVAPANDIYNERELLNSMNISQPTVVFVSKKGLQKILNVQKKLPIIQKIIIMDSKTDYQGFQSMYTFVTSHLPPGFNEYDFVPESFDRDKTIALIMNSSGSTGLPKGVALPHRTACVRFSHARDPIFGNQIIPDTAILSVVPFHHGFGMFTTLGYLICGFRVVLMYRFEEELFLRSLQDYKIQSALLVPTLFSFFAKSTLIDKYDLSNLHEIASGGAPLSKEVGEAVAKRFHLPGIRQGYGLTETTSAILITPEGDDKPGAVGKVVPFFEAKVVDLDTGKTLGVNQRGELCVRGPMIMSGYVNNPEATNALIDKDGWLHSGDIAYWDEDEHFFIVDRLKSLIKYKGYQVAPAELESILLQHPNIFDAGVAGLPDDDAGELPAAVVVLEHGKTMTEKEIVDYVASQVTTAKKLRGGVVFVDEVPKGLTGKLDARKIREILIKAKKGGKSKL
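Purified P. pyralis luciferase, 10 nM final, with Km-level 10 uM D-luciferin and 10 uM ATP in 50 mM Tris acetate pH 7.5, 10 mM Mg acetate, 0.01% Tween-20, 0.05% BSA; 6-point qHTS titration about 60 µM downward; luminescence read.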
Rab9 prom act = activates the Rab9 promoter | Huh7 Rab9 promoter-luciferase reporter, luminescence, 24 h | Potency, µM (series often up to 9.22 µM), inactives show at the top dose activation, negative = inhibition, most hits filed as activators | 320,000 tested, 2.8% active; further: % of control where 0% means no effect; nearly all actives have a fitted effect of over 60% in size
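Huh7 cells stably carrying a Rab9 promoter-luciferase reporter, 1500 cells per well in OP-MEM I with 10% FBS, treated with compound 24 hours at 37C. Luciferase activity read by luminescence after 10 minutes with Amplite reagent.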
* = called active by the depositor; ? = inconclusive; · = no result shown; [ ] = another dose, or the depositor's remark. In the library only some 7.5% were active in any assay of this set; here they are far more common. The call rests on the fitted dose curve; in most records, active means well fitted curve in the direction sought with a large enough effect; inconclusive means small, poorly fitted or top-dose-only effect, or another doubt; inactive means no such curve, though single readings can be large; an effect the other way counts as inactive or inconclusive. Potency means the concentration at half of the fitted maximal effect.

SMILES	Luc counter	NPC1 promoter act	SMN2 splice enh	ELG1 genotox	FLuc modulator	Rab9 prom act
Cc1cc(-c2nnc(-c3cc4ccccc4oc3=O)o2)c(C)n1-c1ccccc1	-3%	24%	-6%	?	6.7µM*	21%
COC(=O)c1ccccc1NC(=O)c1noc2c1CCCC2	1%	7%	11%	8%	17µM*	5%
Cc1c(Cl)cccc1NC(=O)CSc1ncc(S(=O)(=O)c2ccc(C(C)C)cc2)c(=O)[nH]1	·	·	-5%	·	7.6µM*	·
COc1cccc(NC(=O)CNC(=O)c2ccccc2)c1	4%	18%	22%	?	-21%	25%
COC(=O)c1ccc(-c2nc(O)c(C)s2)cc1	-1%	-4%	3%	11%	9.5µM*	0%
COC(=O)c1sccc1NC(=O)Nc1ccc(C(C)=O)cc1	·	0%	·	18µM*	2.1µM*	10%
COc1ccc(/C=C(\C#N)C(=O)OCC(=O)NC2CC2)cc1	-1%	0%	-3%	-1%	4%	-1%
COc1cc(SC)ccc1C(=O)Nc1cccc(C)n1	-4%	?	11µM*	?	3.4µM*	2µM*
COC(=O)c1c(N)sc(C(=O)NCCc2ccccc2)c1C	·	?	·	0.23µM*	0.095µM*	?
N/C(=N\OC(=O)COc1ccccc1)c1ccc(Cl)cc1	2%	0%	21%	?	?	0%
COc1ccc(C(=O)NNC(=O)C2CCN(S(=O)(=O)c3ccc(C)cc3)CC2)cc1	-1%	-6%	·	-5%	-1%	-22%
CC(=O)c1cccc(NC(=S)NC(=O)c2ccccc2)c1	3%	?	?	?	7.6µM*	2.2µM*
O=S(=O)(c1ccc(F)cc1)c1nc(-c2ccccc2)oc1N1CCOCC1	·	1%	·	-5%	3%	-5%
Cc1cccn2c(=O)nc(SCC(=O)c3ccccc3)nc12	·	17%	·	21µM*	-2%	18%
O=C(NCC1CCCO1)c1cc(-c2ccccc2)nc2ccc(Br)cc12 (stereo not drawn)	·	1%	·	-2%	2.4µM*	7%
C=C(C)C(=O)Nc1cccc(C2=NOC3(C2)C[C@@H](C(N)=O)N(C(=O)/C=C/C=C/C)C3)c1 (stereo partly drawn)	·	-6%	·	1%	7%	-7%
COc1ccc(Nc2nnc(-c3ccc(O)cc3)c3ccccc23)cc1	5%	-10%	17%	?	24µM*	-4%
Oc1oc(-c2cccc3ccccc23)nc1/C=N/c1nccs1	4%	-6%	3%	4%	3%	0%
O=C(NCCc1c[nH]c2ccccc12)c1ccc(Br)o1	·	·	·	5%	·	·
O=C1CCC=C1C(O)c1ccc(Cl)cc1 (stereo not drawn)	1%	·	4%	·	·	·
N/C(Cc1ccc(Cl)cc1Cl)=N\OC(=O)Cc1ccc(Cl)cc1	-3%	0%	-7%[1.84 µM]	3%	-1%	0%
CC(C)C(=O)n1nc(-c2cccnc2)nc1NCc1cccs1	·	2%	·	0%	1%	-2%
CC(=O)Nc1ccc(S(=O)(=O)Nc2nc3ccc(C)cc3s2)cc1	3%	-4%	-1%	4%	-2%	-2%
O=C(Nc1nccs1)Oc1ccccc1	-3%	1%	-1%	0%	-4%	-5%
Cc1ccc2nc(-c3cccc(Br)c3)cc(C(=O)NCC3CCCO3)c2c1 (stereo not drawn)	·	-5%	·	-12%	?	3%
SMILES	Luc counter	NPC1 promoter act	SMN2 splice enh	ELG1 genotox	FLuc modulator	Rab9 prom act
Cc1[nH]n(-c2ccc(F)cc2)c(=O)c1/C=N/c1sc2c(c1C#N)CCCC2	-25%	1%	-22%	-5%	13µM*	0%
CC(=O)Nc1ccc(C2C(=O)c3ccccc3C2=O)cc1	·	?	·	23µM*	2.1µM*	?
Cc1oc(C(C)(C)C)cc1C(=O)Nc1ccc(C(=O)O)cc1	3%	?	?	17%	17µM*	?
NC1CCN(c2c(F)cc3c(=O)c(C(=O)O)cn(C4CC4)c3c2Cl)C1 (stereo not drawn)	·	-2%	·	1%	-3%	-2%
COc1ccccc1Nc1nc2ccccc2[nH]1	-7%	?	6%	11%	9.5µM*	?
O=C(NC1CCCC1)c1noc2c1CCCCC2	-7%	?	10µM*	14µM*	?	?
O=C(CS(=O)(=O)c1nc(-c2ccc(Cl)cc2)cn1-c1ccccc1)Nc1ccc(F)cc1F	·	·	14µM*	·	21µM*	·
CCc1ccc(CNC(=O)Cc2ccc(NC(=O)C3=C(C)OCCS3)cc2)cc1	·	?	·	?	2.4µM*	10%
Cc1cccc(NC(=S)NNC(=O)c2ccco2)c1	3%	-3%	19%	1%	?	1%
COc1ccc(S(=O)(=O)N2CCCC(C(=O)N3CCOCC3)C2)cc1OC (stereo not drawn)	·	-3%	·	-4%	0%	3%
COCCn1c(C)cc(C(=O)Cn2nc(C(=O)O)c3ccccc3c2=O)c1C	-4%	30%	25%	8.2µM*	1.2µM*	?
Cc1ccc(/C=C/c2nnc(-c3ccccc3)o2)cc1	-14%	0.89µM*	?	?	5.4µM*	1.1µM*
NNc1nc(-c2ccccc2)nc2sc3c(c12)CCCC3	-9%	3.5µM*	-47%	1.3µM*	0.54µM*	2.2µM*
COc1ccc(/C=C2\Oc3ccccc3C2=O)cc1	·	·	·	2.3µM*	·	·
O=C(Nc1ccc(F)cc1)NC1CCN(Cc2ccccc2)CC1	2%	-6%	-6%	-7%	4%	-7%
COc1ccccc1Nc1nc2ccc(C)cc2cc1C#N	0%	19%	1%	1%	12µM*	16%
CC(=O)Nc1cccc(-c2nc3ccccc3c(=O)o2)c1	-2%	0%	-5%	0%	-7%	-3%
O=C(Nc1nnc(-c2ccccc2Cl)o1)c1nc2ccccc2s1	1%	-1%	10%	?	-5%	-2%
O=C(COC(=O)c1ccc[nH]c1=O)NCCc1ccc(Cl)cc1Cl	·	0.4µM*	·	?	11µM*	0.5µM*
c1cc2c(cc1-c1csc(NNC3=NCCCCC3)n1)OCCO2	-1%	8%	17%	15%	19µM*	?
CC(=O)Nc1cc(NC(C)=O)cc(C(=O)N2CCCC3CCCCC32)c1 (stereo not drawn)	·	-1%	·	10%	0%	-2%
O=C1C2C3C=CC(CC3)C2C(=O)N1c1ccc2c(c1)OCO2 (stereo not drawn)	3%	0%	-16%	1%	17µM*	6%
COc1ccc(CNC(=O)CCc2nnc3n(CC(C)C)c(=O)c4ccccc4n23)cc1	·	·	1%	·	-4%	·

Screening data deposited in PubChem by National Center for Advancing Translational Sciences (NCATS).
